A selection: hits, their analogues and other compounds. The true share with any hit is near 4%.
RecA intein inh: blocks M. tuberculosis RecA intein splicing; P9WHJ3; cell-free RecA intein splicing, fluorescence; inhibition, % (test concentration not listed); actives 0.75% (n = 290,000); in the data active = inhibition above about 30%;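 also: 0% = vehicle wells and 100% = reference inhibitor control wells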
Rv3671c protease: inhibits the M. tuberculosis serine protease Rv3671c; P9WHR9; inhibition, % at 5.96 µM; actives 0.048% (n = 320,000); AID 2606; in the data active = inhibition above about 38%;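 also: extracellular domain of Rv3671c used as enzyme; 0% = enzyme with DMSO and 100% = no enzyme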
GDH-TPI counter-1: inhibits GDH-TPI coupling enzymes, artifact for Mtb FBA screen | GDH-TPI coupled enzyme counterscreen, NADH absorbance | inhibition, % at 4.8 µM | actives 1.2% (n = 360,000) | AID 588335; in the data active = inhibition above about 30%;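 also: 0% = DMSO wells and 100% = wells lacking the enzyme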
UGM FP inh: blocks M. tuberculosis UGM enzyme; P9WIQ1; purified UGM, fluorescence polarization probe displacement; inhibition, % at 10 µM; actives 0.06% (n = 320,000); AID 504406; in the data active = inhibition above about 10%, passing the limit was not always enough
Target sequence (P9WIQ1 whole entry, looked up): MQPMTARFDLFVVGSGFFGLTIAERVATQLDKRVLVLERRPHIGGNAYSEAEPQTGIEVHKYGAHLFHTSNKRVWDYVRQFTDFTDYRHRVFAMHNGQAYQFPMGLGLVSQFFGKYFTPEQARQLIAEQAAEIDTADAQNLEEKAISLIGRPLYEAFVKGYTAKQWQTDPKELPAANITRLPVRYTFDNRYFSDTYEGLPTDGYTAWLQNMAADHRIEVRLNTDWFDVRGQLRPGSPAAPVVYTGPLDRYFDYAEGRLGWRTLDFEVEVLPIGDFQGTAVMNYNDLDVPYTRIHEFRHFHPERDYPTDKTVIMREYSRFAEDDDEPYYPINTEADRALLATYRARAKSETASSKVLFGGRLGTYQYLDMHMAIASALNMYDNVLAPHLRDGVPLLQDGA
Mtb bLac sens: beta-lactam sensitization of Mtb H37Rv. M. tuberculosis H37Rv growth with meropenem, percent inhibition. inhibition, % at 25 µM. actives 0.27% (n = 330,000);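 also: growth measured after seven days incubation then overnight dye step; 0% = bacteria only wells and 100% = bacteria with antibiotic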
Mtb FBA inh: inhibits M. tuberculosis FBA enzyme; P9WQA3; purified M. tuberculosis FBA, fluorescence read-out; inhibition, % at 1 µM; actives 2.3% (n = 360,000); AID 588726; in the data active = inhibition above about 27%;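 also: 0% = vehicle and 100% = reference inhibitor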
Mtb FBA confirm: Mtb FBA inhibition, confirmed; shares compounds with Mtb FBA inh; purified M. tuberculosis FBA, fluorescence read-out; inhibition, % at 1 µM; actives 78% (n = 5,600); AID 651616; in the data active = inhibition above about 27%;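 also: 0% = vehicle wells and 100% = reference inhibitor wells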
GDH-TPI counter-2: inhibits GDH-TPI coupling enzymes, flagging Mtb FBA hits | shares compounds with Mtb FBA inh | GDH-TPI coupled enzyme counterscreen, fluorescence | inhibition, % at 1 µM | actives 81% (n = 5,600); in the data active = inhibition above about 10%
GDH-TPI dose: inhibits GDH-TPI coupling enzymes in dose response; IC50, µM; actives 79% (n = 170); shares compounds with Mtb FBA inh; GDH-TPI coupled enzyme assay, fluorescence, artifact counterscreen
* = called active by the depositor; / = not tested or not shown; + = active, no number. Unless noted, no rule for the calls is given here.

SMILES | RecA intein inh | Rv3671c protease | GDH-TPI counter-1 | UGM FP inh | Mtb bLac sens | Mtb FBA inh | Mtb FBA confirm | GDH-TPI counter-2 | others
O=C1c2ccccc2NC(c2ccc(-c3cccs3)o2)N1O (configuration not stated) | / | -7 | 15 | 3 | -1 | 97* | 79* | 73*
Cc1sc(NC(=O)C2=COCCO2)nc1-c1ccc(Cl)cc1 | -1 | -2 | 9 | 3 | -6 | -3 | / | /
CCn1c(NCc2cc(OC)c(OC)c(OC)c2)nc2ccccc21 | -5 | 2 | -4 | 1 | 3 | 1 | / | /
COc1ccc(-c2c(C)c3ccc(OCC(C)=O)cc3oc2=O)cc1 | 1 | -15 | / | 4 | 9 | / | / | /
C/C=C(\C)C(=O)O[C@H](c1cc2ccc(=O)oc2cc1OC)[C@@H](O)C(C)(C)O | / | 0 | 18 | 4 | -4 | 40* | 90* | 58*
COc1ccc(S(=O)(=O)Nc2ccccn2)cc1C | -1 | 8 | 2 | 0 | 2 | 4 | / | /
CC(=O)N(c1ccccc1C)C1CCCC1 | -1 | 6 | -6 | 1 | -6 | -3 | / | /
N#CC1=C(N)Oc2c(ccc3cccnc23)C1c1cccnc1 (configuration not stated) | -1 | 7 | 14 | 2 | -3 | 41* | -1 | -9
COc1ccc(/C=C2\SC(N)=NC2=O)cc1 | -1 | / | 30 | 0 | 3 | 1 | / | /
Cc1ccccc1CNC(=O)C1CCCN(c2nnc(C)c3c(C)n(-c4ccccc4)nc23)C1 (configuration not stated) | 0 | -4 | 1 | 4 | -3 | 28* | 111* | 105*
COc1ccccc1-c1coc2c(CN3CCOCC3)c(O)ccc2c1=O | -2 | -6 | 20 | 0 | -2 | 73* | 153* | 124*
COc1cc(NC(=O)c2cc(=O)[nH]c3ccc(S(=O)(=O)N4CCOCC4)cc23)cc(OC)c1 | / | / | 7 | / | / | 3 | / | /
O=C(CSc1ncnc2c1nnn2-c1ccc(F)cc1)NCc1ccco1 | 4 | 0 | -10 | -1 | 60 | -2 | / | /
CCC1C(=O)n2nc(-c3ccccc3)cc2N=C1C (configuration not stated) | 1 | -10 | 8 | 0 | 7 | 40* | + | 145*
O=C(CSc1nc2[nH]c(=O)cc(O)c2s1)Nc1cccc(Br)c1 | / | -3 | 16 | 4 | -13 | -5 | / | /
O=C(CCC(=O)Nc1cc(C(F)(F)F)ccc1Cl)N/N=C\c1cc([N+](=O)[O-])ccc1O | 0 | -1 | 14 | 0 | 7 | -1 | / | /
O=C(CCN1C(=O)c2cccc3cccc(c23)C1=O)NC1CCS(=O)(=O)C1 (configuration not stated) | 1 | 6 | 30 | 0 | -7 | 39* | + | +
CCN(CC)S(=O)(=O)c1ccc2c(c1)nc(SCC(=O)NC1CC1)n2-c1ccccc1OC | 5 | -1 | -12 | 1 | -3 | 2 | / | /
CN1CCN(C(=O)CSc2nc(-c3cccs3)ccc2C#N)CC1 | 0 | -2 | 28 | -2 | -17 | 50* | + | +
CC(=O)Nc1cccc2c1C(=O)NC2=O | -1 | -3 | 2 | 4 | -7 | 28* | 54* | 43*
Cc1nc2ccccn2c1C(=O)NC1CCCC1 | 1 | 6 | 1 | 0 | -2 | 6 | / | /
Cn1cc(S(=O)(=O)NC2CCCC2)c(=O)n(C)c1=O | -2 | 9 | 5 | 0 | -11 | 0 | / | /
CC(=O)Nc1cccc(OCCCOc2cccc([N+](=O)[O-])c2)c1 | / | / | 4 | / | / | -2 | / | /
CCOC(=O)c1[nH]c2ccc(Br)cc2c1NC(=O)CCN1CCC(C)CC1 | -1 | -9 | 4 | 3 | -4 | -5 | / | /
Cn1c(-c2ccc(C=O)s2)nc2c3ccccc3c3ccccc3c21 | -17 | -6 | 24 | 2 | -7 | 53* | 37* | 37*
SMILES | RecA intein inh | Rv3671c protease | GDH-TPI counter-1 | UGM FP inh | Mtb bLac sens | Mtb FBA inh | Mtb FBA confirm | GDH-TPI counter-2 | others
CC(C)NC(=O)Nc1cccc2c1O[C@H](CN(C)S(=O)(=O)c1ccccc1)[C@@H](C)CN([C@H](C)CO)C2=O | / | -3 | 1 | 7 | -1 | 39* | 59* | 61*
COc1ccc(N2C(=O)/C(=C/c3ccc([N+](=O)[O-])cc3)N=C2C)cc1 | 0 | -3 | 9 | 0 | -3 | -6 | / | /
O=C(CNC(=O)C1CCCCC1)OCc1cc(=O)oc2ccc3ccccc3c12 | -1 | 9 | 10 | -2 | 3 | 43* | 3 | -3
COc1cc(/C=N/NC(N)=O)cc(Br)c1OCc1ccccc1C | -2 | 3 | -1 | -2 | -3 | 0 | / | /
O=C(c1ccccc1)c1coc2c1C(=O)c1ccccc1C2=O | 17 | -22 | -2 | -1 | 1 | 7 | / | /
CC(=O)Nc1ccc(C(=O)CSc2nnc(C)o2)cc1 | 0 | 9 | 16 | 1 | -2 | 1 | / | /
O=C1c2ccccc2NC(c2ccccc2)N1c1ccc(O)cc1 (configuration not stated) | 1 | -2 | 1 | 1 | -4 | 4 | / | /
N#CCSc1nc(-c2ccccc2)cs1 | -2 | 7 | 3 | 0 | -1 | 0 | / | /
COc1ccc(C2Nc3ccccc3C(=O)N2Cc2ccccc2)cc1CN1CCOCC1 (configuration not stated) | / | -1 | 5 | 5 | -19 | 97* | 58* | 50*
C/C(=N\NC(=O)c1nnn(-c2nonc2N)c1C(C)C)c1ccncc1 | 1 | -12 | 3 | 0 | 0 | 0 | / | /
COCCNc1nnc(SC(C)C(=O)Nc2ccc(-c3nc4ccc(C)cc4s3)cc2)s1 (configuration not stated) | 1 | -28 | 29 | 1 | 13 | 40* | + | +
COCCN(C(=O)CSc1nnc(-c2cccc(F)c2)n1N)c1c(N)n(CC(C)C)c(=O)[nH]c1=O | 1 | -6 | 0 | -1 | -10 | 4 | / | /
CCOc1ccc(C(=O)NCC(=O)OCc2csc(-c3ccccc3)n2)cc1 | 1 | -13 | 8 | 6 | 5 | 29* | 194* | 166*
COc1ccc(CSc2nnnn2-c2ccc(C(N)=O)cc2)cc1[N+](=O)[O-] | 4 | -12 | 9 | 0 | -4 | 1 | / | /
CCC(CO)Nc1ncnc2c1cnn2-c1ccc(OC)cc1 (configuration not stated) | 0 | 7 | -3 | 1 | -1 | 30* | 63* | 52*
O=c1[nH]c(=O)n(Cc2ccccc2)c2nc(-c3ccco3)cc(C(F)(F)F)c12 | -2 | -3 | 2 | 3 | -7 | 27* | 72* | 64*
CCOc1c2ccc(C(=O)N[C@H](C)C3CCCCC3)cc2nn1CC | 0 | 13 | 15 | -4 | 8 | 64* | 53* | 45*
